# Laboratory results: PubChem BioAssay (NCI)
# About 83,000 compounds went through this panel and 20% of them were active in at least one assay; those are over-represented in the sample as a whole.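 Single-concentration screen, 48 h exposure, 96-well plates. Endpoint: percent growth. Below 10 = active.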 Activity calls are given as the source filed them.
# System: HS 578T breast
# Experiment: NCI-60 one-dose screen, 48 h (100 = growth as untreated, 0 = no growth, -100 = all killed)
# Settings: 10 µM unless noted
row,SMILES,growth
1,C=C1C(=O)O[C@H]2[C@H]1CC/C(COC(=O)/C=C\C(=O)O)=C\CC[C@@]1(C)O[C@@H]21,103% (inactive)
2,CCCCC1CCc2cccc3c(SCC(=O)N(C)c4ccc(Cl)cc4)cc[n+]1c23 (centres undefined),116% (inactive)
3,O=C(c1nc2ccccc2[nH]1)C1C(c2cccc([N+](=O)[O-])c2)C2CC3CCCCC3N2[C@@]12C(=O)Nc1cc(Cl)ccc12 (some centres undefined),33.6% (inactive)
4,O=C1/C(=C/c2ccc(O)cc2)COc2ccc(O)cc21,98.5% (inactive)
5,O=C1/C(=C/c2ccc(O)cc2)COc2ccc(O)c(O)c21,47.4% (inactive)
6,COc1cc2nc(NC3CCCC3)nc(NC3CCN(C(C)C)CC3)c2cc1OC,79.6% (inactive)
7,Cc1ccccc1CNC(=O)C1CN(c2ccc(Cl)cc2)N(c2ccc(Cl)cc2)C1=O (centres undefined),85.5% (inactive)
8,COc1cc(C2CC(c3ccc(Nc4nc(NCCO)nc(N5CCOCC5)n4)cc3)=NN2c2cc(Cl)cc(Cl)c2)cc(OC)c1OC (centres undefined),22.6% (inactive)
9,O=C(c1nc2ccccc2[nH]1)C1C(c2ccc([N+](=O)[O-])cc2)C2CC3CCCCC3N2[C@@]12C(=O)Nc1cc(Cl)ccc12 (some centres undefined),54.6% (inactive)
10,O=C(Cn1cc(COc2ncnc3c2cnn3-c2ccccc2)nn1)Nc1cccc2ccccc12,85.1% (inactive)
11,CN1C(=O)N(C)C2Nn3c(s/c(=C\c4ccc(Cl)cc4Cl)c3=O)=NC21 (centres undefined),66.9% (inactive)
12,O=Cc1cc2ccccc2nc1Nc1nccs1,91.9% (inactive)
13,O=C1/C(=C/c2cccc(O)c2)COc2ccc(O)cc21,101% (inactive)
14,COc1cc2nc(NC3CCC3)nc(NC3CCN(C(C)C)CC3)c2cc1OC,66.2% (inactive)
15,O=C(c1nc2ccccc2[nH]1)C1[C@@H](c2cccc(O)c2)C2CC3CCCCC3N2[C@@]12C(=O)Nc1cc(Cl)ccc12 (some centres undefined),57.1% (inactive)
16,CCN1C(=O)N(c2ccccc2)C2NN=c3s/c(=C4\C(=O)N(C(C)C)c5ccccc54)c(=O)n3C21 (centres undefined),24.6% (inactive)
17,Cc1sc2ncn(CC(=O)Nc3ccc(S(N)(=O)=O)cc3)c(=O)c2c1C,95.8% (inactive)
18,COC(=O)c1c2c(c(C)[n+]([O-])c1C)C(=O)C(NCc1ccc(F)c(F)c1)=CC2=O,80.2% (inactive)
19,CNCCNc1nc2ccccc2c2c(=O)c3cccc(OC)c3sc12,40.8% (inactive)
20,CNCCNc1nc2ccccc2c2c(=O)c3cccc(C)c3sc12,61.6% (inactive)

row,SMILES,growth
1,COc1cc(/C=C2\Oc3cc(OCCCN4CCCC4)ccc3C2=O)cc(OC)c1,70.2% (inactive)
2,COC(=O)[C@H](NC(=O)C1(C)CCC[C@]2(C)[C@H]3C[C@H]4C(C(C)C)=C[C@]3(CC[C@@H]12)[C@@H]1C(=O)CCC(=O)[C@@H]14)C(C)C (some centres undefined),92.9% (inactive)
3,COc1cc(/C=C2\CN(C)C/C(=C\c3cc(CN4CCCCC4)c(O)c(OC)c3)C2=O)cc(CN2CCCCC2)c1O,81.9% (inactive)
4,O=S(=O)(Nc1ncccn1)c1ccc(NC2Nc3nc4ccccc4nc3S2)cc1 (centres undefined),95.9% (inactive)
5,O=C1CCC(N2C(=O)c3cccc(NCCCCCCOc4ccc(Nc5nccc(Nc6ccccc6)n5)cc4)c3C2=O)C(=O)N1 (centres undefined),98.2% (inactive)
6,Cc1c(-c2csc(-n3nc(C(F)(F)F)cc3C(F)(F)F)n2)no[n+]1[O-],98.2% (inactive)
7,O=C(NCc1ccccc1)C1CN(c2ccc(Cl)cc2)N(c2ccc(Cl)cc2)C1=O (centres undefined),74.7% (inactive)
8,c1ccc2c(c1)oc1cc3sccc3nc12,101% (inactive)
9,CCCCC1COc2cccc3c2N1C=C/C3=C\C(=O)N(C)c1ccccc1 (centres undefined),78.4% (inactive)
10,COc1cc(/C=C/C(=O)c2ccc(Nc3nc(NCCO)nc(N4CCOCC4)n3)cc2)cc(OC)c1OC,9.53% (active)
11,Cc1cccc2c(=O)c3c(sc12)c(NCCCNCCO)nc1ccccc13,45.4% (inactive)
12,COc1cc(/C=C2\CN(C)C/C(=C\c3cc(CN4CCCC4)c(O)c(OC)c3)C2=O)cc(CN2CCCC2)c1O,87.8% (inactive)
13,O=C(/C=C/c1ccc(C(F)(F)F)cc1)c1ccc(Nc2nc(NCCO)nc(N3CCOCC3)n2)cc1,78.1% (inactive)
14,NCCOc1ccccc1/C=C1\c2ccccc2-c2ccc([N+](=O)[O-])cc21,26.3% (inactive)
15,O=C(/C=C/c1ccc(F)cc1)c1ccc(Nc2nc(NCCO)nc(Nc3ccc(Cl)cc3)n2)cc1,86.8% (inactive)
16,O=c1oc2ccc(Br)cc2c(=O)n1-c1ccc(Br)cc1F,-5.29% (active)
17,NCCNc1nc2ccccc2c2c(=O)c3cc(F)cc(Cl)c3sc12,59.9% (inactive)
18,CCCN1CCN(c2ccc3nc(-c4ccc5nc(-c6cc(OC)ccc6OC)[nH]c5c4)[nH]c3c2)CC1,111% (inactive)
19,Cc1ccc(C2CC(c3ccc(Nc4nc(NCCO)nc(Nc5ccc(Cl)cc5)n4)cc3)=NN2c2cc(Cl)cc(Cl)c2)cc1 (centres undefined),68.3% (inactive)
